# Several values for one entry are separate records, joined by “and”; a condition that tells them apart may be missing. Equal entries are not always repeated. Structures can show the parent of a compound that is named as a salt. The campaign covered roughly 5,800 compounds. About 620 (11%) showed activity. For the sample, actives were picked, then their nearest neighbours and some compounds at random. A number with no mark means an inactive call.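 The calls were made as follows: active = score above a cut-off or among the top three wells of a plate; in these data no inactive exceeds 0.85.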
# Tested on: primary human hepatic stellate cells (donor 1)
# Assay: scaled lipid accumulation score (0 = DMSO-like, 1 = nortriptyline-like); higher = stronger HSC inactivation (lipid re-accumulation), active = hit call of the paper
# Conditions: 48 h
# [1] = library stock concentration: 10 mM
# [2] = library stock concentration: 1 mM
# [3] = library stock concentration: 3.33 mM
# [4] = library stock concentration: 80 uM
# [5] = library stock concentration: 400 uM
# [6] = library stock concentration: 2 mM
smiles,measurement,setting,value
COc1ccc(CCN(C)CCCC(C#N)(c2cc(OC)c(OC)c(OC)c2)C(C)C)cc1OC (stereo unspecified),scaled lipid accumulation score,[1],0.616
CCCCC[C@H](O)/C=C/[C@@H]1[C@H]2C[C@@H](CCCCC(=O)O)O[C@H]2C[C@H]1O [6.alpha.-Prostaglandin I1],scaled lipid accumulation score,[2],0.002
C=CCc1ccc(O)c(-c2ccc(O)c(CC=C)c2)c1 [Honokiol],scaled lipid accumulation score,[3],≤ 0
same,scaled lipid accumulation score,[1],0.295
CCCCC[C@@H](O)/C=C/[C@H]1C(=O)C[C@H](O)[C@@H]1CCCCCCCO [Prostaglandin D1 Alcohol],scaled lipid accumulation score,[2],≤ 0
CC(=O)CCCCn1cnc2c1c(=O)n(C)c(=O)n2C,scaled lipid accumulation score,[1],≤ 0
Nc1ncnc2c1C(=O)N(c1ccc([C@H]3CC[C@H](CC(=O)O)CC3)cc1)CCO2,scaled lipid accumulation score,[3],≤ -0.009
same,scaled lipid accumulation score,[1],≤ 0
COc1ccc(CCC(C)NC2CC(C)(C)NC(C)(C)C2)cc1 (stereo unspecified),scaled lipid accumulation score,[1],0.998 (active)
COc1ccc(CNCc2cccc3ccccc23)cc1,scaled lipid accumulation score,[3],0.023
same,scaled lipid accumulation score,[1],0.491
CC(/C=C/c1cccc(Oc2ccc(F)cc2)c1)N(O)C(N)=O (stereo unspecified),scaled lipid accumulation score,[1],0.544 and 0.071
C[C@@H]1C[C@H]2[C@@H]3CCC4=CC(=O)C=C[C@]4(C)[C@@]3(F)[C@@H](O)C[C@]2(C)[C@H]1C(=O)CO,scaled lipid accumulation score,[1],≤ 0
Cc1cc(C)cc(OCC2CNC(=O)O2)c1 (stereo unspecified) [Metaxalone],scaled lipid accumulation score,library stock concentration: 9 mM,≤ 0
same,scaled lipid accumulation score,[1],≤ -0.023
COc1ccc2nc3cc(Cl)ccc3c(Nc3cc(CN4CCCC4)c(O)c(CN4CCCC4)c3)c2n1,scaled lipid accumulation score,[1],0.065
N=C(N)NC(=N)N1CCOCC1,scaled lipid accumulation score,[1],≤ 0
N=C(N)NC(=N)N1CCOCC1 [Moroxydine HCl],scaled lipid accumulation score,[3],0.051
same,scaled lipid accumulation score,library stock concentration: 9.6 mM,≤ -0.006
same,scaled lipid accumulation score,[1],≤ 0
CSc1cccc(Nc2ncc3cc(-c4c(Cl)cccc4Cl)c(=O)n(C)c3n2)c1,scaled lipid accumulation score,[3],0.68
same,scaled lipid accumulation score,[1],0.591
CCN(CC)CCOc1ccc(Nc2ncc3cc(-c4c(Cl)cccc4Cl)c(=O)n(C)c3n2)cc1,scaled lipid accumulation score,[1],0.416
CCN(CC)CCCCNc1ncc2cc(-c3c(Cl)cccc3Cl)c(NC(=O)NC(C)(C)C)nc2n1 [listing 1 of 2 here],scaled lipid accumulation score,[1],1.41 (active)
CCN(CC)CCCCNc1ncc2cc(-c3c(Cl)cccc3Cl)c(NC(=O)NC(C)(C)C)nc2n1 [listing 2 of 2 here],scaled lipid accumulation score,[1],0.999 (active)
COc1c(C=O)c(O)cc2c1C(=O)c1ccccc1C2=O [Damnacanthal],scaled lipid accumulation score,library stock concentration: 17.7 mM,≤ -0.011
Nc1nc(=O)c2c([nH]1)NC[C@@H](CNc1ccc(C(=O)N[C@@H](CCC(=O)O)C(=O)O)cc1)N2C=O [Folinic acid calcium salt],scaled lipid accumulation score,,≤ 0
O=C(c1ccc(C=Cc2n[nH]c3ccccc23)cc1)N1CCNCC1,scaled lipid accumulation score,[1],1.27 (active)
CCC(=O)N1CCN(C(=O)c2ccccc2)CC1,scaled lipid accumulation score,[1],0.027
O=C(c1ccc(/C=C/c2n[nH]c3ccccc23)cc1)N1CCNCC1,scaled lipid accumulation score,[4],≤ -0.016
same,scaled lipid accumulation score,[5],≤ -0.016
same,scaled lipid accumulation score,[6],≤ -0.016
same,scaled lipid accumulation score,[3],0.101
same,scaled lipid accumulation score,[1],0.67
CCCCC(CC)CNC(=N)NC(=N)NCCCCCCNC(=N)NC(=N)NCC(CC)CCCC (stereo unspecified) [Alexidine dihydrochloride],scaled lipid accumulation score,,0.586
"CCCCC(C)(C)[C@H](O)/C=C/[C@@H]1[C@@H](C/C=C\CCCC(=O)O)[C@@H](O)C[C@H]1O [16,16-dimethyl Prostaglandin F2.alpha.]",scaled lipid accumulation score,[2],≤ 0
O=[N+]([O-])c1cn2c(n1)OC[C@@H](OCc1ccc(OC(F)(F)F)cc1)C2,scaled lipid accumulation score,[3],≤ 0
same,scaled lipid accumulation score,[1],≤ 0
O=[N+]([O-])c1ccc2c(c1)S(=O)(=O)C=C2 [Stattic] [listing 1 of 2 here],scaled lipid accumulation score,[3],1.25 (active)
O=[N+]([O-])c1ccc2c(c1)S(=O)(=O)C=C2 [Stattic] [listing 2 of 2 here],scaled lipid accumulation score,[1],0.347
NC(=O)c1ccc([N+](=O)[O-])cc1Cl [Aklomide],scaled lipid accumulation score,[1],0.07
CCCCCCCC/C=C\CCCCCCCC(=O)NCC [Oleoyl Ethyl Amide],scaled lipid accumulation score,[2],≤ 0
O=c1[nH]cnc2[nH]ncc12 [Allopurinol Sodium],scaled lipid accumulation score,[3],≤ 0
same,scaled lipid accumulation score,[1],≤ 0
CC(C)C(=O)Oc1ccc(CO)cc1[C@H](CCN(C(C)C)C(C)C)c1ccccc1.O=C(O)C=CC(=O)O [Fesoterodine Fumarate],scaled lipid accumulation score,[1],1.13 (active)
CC(C)N(CC[C@H](c1ccccc1)c1cc(CO)ccc1O)C(C)C,scaled lipid accumulation score,[3],0.012
same,scaled lipid accumulation score,[1],≤ 0
CC(C)C(=O)Oc1ccc(CO)cc1[C@H](CCN(C(C)C)C(C)C)c1ccccc1 [Fesoterodine Fumarate],scaled lipid accumulation score,[3],0.256
O=C(Cc1ccccc1Nc1c(Cl)cccc1Cl)Oc1ccc(-c2cc(=S)ss2)cc1,scaled lipid accumulation score,[2],≤ 0
O=C(Nc1nc2ccccc2n1CCN1CCOCC1)c1cccc([N+](=O)[O-])c1 [IRAK-1/4 Inhibitor I],scaled lipid accumulation score,[1],0.485
C[C@H]1[C@H]2CC[C@H]3[C@@H]4CC=C5C[C@@H](N(C)C)CC[C@]5(C)[C@H]4CC[C@]23CN1C [Conessine],scaled lipid accumulation score,,0.137
Cc1cc(C(C)Nc2ccccc2)c2nc(N3CCOCC3)cc(=O)n2c1 (stereo unspecified),scaled lipid accumulation score,[4],≤ -0.009
same,scaled lipid accumulation score,[5],≤ -0.009 and ≤ -0.005
same,scaled lipid accumulation score,[6],≤ -0.009 and ≤ -0.005
same,scaled lipid accumulation score,[3],≤ 0
same,scaled lipid accumulation score,[1],≤ 0 and ≤ -0.009 and ≤ -0.005
"c1ccc(CN2CCC3(CCCc4ccccc43)CC2)cc1 [L-687,384 hydrochloride]",scaled lipid accumulation score,[1],0.374
Cl.Cl.O=C(NCCCN1CCC2(CC1)OCc1ccccc12)[C@H]1CCCN1Cc1ccccc1,scaled lipid accumulation score,[1],0.974 (active)
"c1ccc(CN2CCC3(CCc4ccccc43)CC2)cc1 [L-693,403 maleate]",scaled lipid accumulation score,[1],0.504
CC1(C)S[C@@H]2[C@H](N3C(=O)[C@@H](c4ccccc4)NC3(C)C)C(=O)N2[C@H]1C(=O)O [Hetacillin potassium],scaled lipid accumulation score,library stock concentration: 4.7 mM,0.007
same,scaled lipid accumulation score,[1],≤ 0
CC(C)(C)CC(C)(C)c1ccc(O)c(Cc2ccc(Cl)cc2Cl)c1 [Clofoctol],scaled lipid accumulation score,[1],≤ -0.027
CC(=O)O[C@]1(C(C)=O)CC[C@H]2[C@@H]3C=C(C)C4=CC(=O)CC[C@]4(C)[C@H]3CC[C@@]21C [Megestrol acetate],scaled lipid accumulation score,,≤ 0
same,scaled lipid accumulation score,library stock concentration: 5.2 mM,≤ 0 and 0.036
same,scaled lipid accumulation score,[1],≤ 0
CC(=O)O[C@]1(C(C)=O)CCC2C3C=C(Cl)C4=CC(=O)CC[C@]4(C)C3CC[C@@]21C (stereo partly specified) [Chlormadinone acetate],scaled lipid accumulation score,[1],0.968 (active)
CC(=O)O[C@]1(C(C)=O)CC[C@H]2[C@@H]3C=C(Cl)C4=CC(=O)CC[C@]4(C)[C@H]3CC[C@@]21C [Chlormadinone acetate],scaled lipid accumulation score,library stock concentration: 4.5 mM,0.064
same,scaled lipid accumulation score,library stock concentration: 4.9 mM,0.08
CC(=O)O[C@]1(C(C)=O)CC[C@H]2[C@@H]3C=C(C)C4=CC(=O)CC[C@]4(C)[C@H]3CC[C@@]21C,scaled lipid accumulation score,[1],≤ 0
CC(=O)O[C@]1(C(C)=O)CC[C@H]2[C@@H]3C=C(C)C4=CC(=O)CC[C@]4(C)[C@H]3CC[C@@]21C [Megestrol Acetate],scaled lipid accumulation score,[3],≤ 0
same,scaled lipid accumulation score,[1],≤ 0
"CC(C)n1cnc2c(NCc3ccccc3O)nc(NCCCO)nc21 [Cdk Inhibitor, p35]",scaled lipid accumulation score,[3],≤ 0
N[C@@H](Cc1cc(I)c(Oc2cc(I)c(O)c(I)c2)c(I)c1)C(=O)O [L-Thyroxine],scaled lipid accumulation score,[3],≤ 0
same,scaled lipid accumulation score,[1],≤ 0
N[C@@H](Cc1cc(I)c(Oc2cc(I)c(O)c(I)c2)c(I)c1)C(=O)O [Levothyroxine],scaled lipid accumulation score,library stock concentration: 2.6 mM,≤ 0
N[C@@H](Cc1cc(I)c(Oc2cc(I)c(O)c(I)c2)c(I)c1)C(=O)O,scaled lipid accumulation score,[1],≤ 0
c1ccc(C(OC2CCN(CCCc3nn[nH]n3)CC2)c2ccccc2)cc1,scaled lipid accumulation score,[2],≤ 0
O=C1c2ccc(O)c(O)c2C(=O)c2c(O)ccc(O)c21 [Quinalizarin],scaled lipid accumulation score,[1],≤ 0
CCCCCCCCCCCCCCCCCC(=O)NCCO [Stearoyl Ethanolamide],scaled lipid accumulation score,[2],≤ 0
CC(C)OC(=O)CCC/C=C\C[C@@H]1[C@@H](/C=C/[C@H](O)C2Cc3ccccc3C2)[C@@H](F)C[C@@H]1O [AL 8810 isopropyl ester],scaled lipid accumulation score,[2],≤ 0
CCCCCCOC(=O)[C@]1(O)C[C@@H]2O[C@@]1(C)n1c3ccccc3c3c4c(c5c6ccccc6n2c5c31)C(=O)NC4,scaled lipid accumulation score,library stock concentration: 900 uM,0.034
same,scaled lipid accumulation score,[3],≤ 0
CN[C@@H]1C[C@H]2O[C@@](C)([C@@H]1OC)n1c3ccccc3c3c4c(c5c6ccccc6n2c5c31)C(=O)N[C@H]4O,scaled lipid accumulation score,[3],1.21 (active)
Cc1ncc(COP(=O)([O-])[O-])c(CN(CCN(CC(=O)O)Cc2c(COP(=O)([O-])O)cnc(C)c2O)CC(=O)O)c1O.[Mn].[Na+].[Na+].[Na+],scaled lipid accumulation score,[1],0.072
CC(C)CCCCCCC/C=C\C(=O)O [cis-.DELTA.2-11-methyl-Dodecenoic Acid],scaled lipid accumulation score,[2],0.068
CCOc1ccc(Nc2nc(-c3c(C)nc4ccccn34)cs2)cc1,scaled lipid accumulation score,[1],0.446
CCCCC[C@H](O)/C=C/[C@H]1[C@H](O)CC(=O)[C@@H]1CC(=O)CCCCC(=O)O [6-keto Prostaglandin E1],scaled lipid accumulation score,[2],≤ 0
O=C(NC1CC1)c1cccc(-c2ccc3c(NC(=O)C4CC4)n[nH]c3c2)c1,scaled lipid accumulation score,[4],≤ 0
same,scaled lipid accumulation score,[5],≤ 0
same,scaled lipid accumulation score,[6],≤ 0
same,scaled lipid accumulation score,[1],≤ 0
